Measurements: PubChem BioAssay AID588742 (Southern Research Specialized Biocontainment Screening …, 2011)
About 410 (23%) of roughly 1,800 compounds were called active. No rule for the calls is given here. A selection follows. Results with a measured potency or affinity are listed apart.

Test: Vero cell cytotoxicity, cytotoxicity control for flavivirus capping enzyme inhibitors (AID 588742)
Conditions: Vero cells viability, cytotoxicity counter-screen; series mostly up to 40 µM

| SMILES | outcome |
| --- | --- |
| O=[N+]([O-])c1ccc(Cl)c2c1C1C=CCC1C(c1ccccn1)N2 (stereo not given) | inactive |
| Cc1c(OCC(=O)NCCCN2CCCC2=O)ccc2c3c(c(=O)oc12)CCCC3 | inactive |
| Cc1cc(=O)c2c(o1)C(=O)c1occc1C2=O | inactive |
| C/C(=C/CCC(C)[C@H]1CC[C@@]2(C)C3=C(CC[C@]12C)[C@@]1(C)CCC(=O)C(C)(C)[C@@H]1CC3)C(=O)O (stereo not given in full) | inactive |
| CCOc1cc(C2CC(=O)N3CN(C4CCCCC4)CSC3=C2C#N)ccc1O (stereo not given) | inactive |
| N#CC1=C(N)N(c2ccc(Br)cc2)C2=C(C(=O)CCC2)C1c1cccnc1 (stereo not given) | inactive |
| Cc1[nH]n(-c2ccccc2)c(=O)c1N=Nc1ccccc1C(=O)O | inactive |
| COc1cc(/C=C2\S/C(=N/S(=O)(=O)c3ccccc3)NC2=O)c([N+](=O)[O-])cc1OC | inactive |
| COc1cc(/C=C2/C(=O)NN(c3cccc(C)c3)C2=O)cc([N+](=O)[O-])c1O | inactive |
| COc1cc(/C=C2/C(=O)NN(c3ccc(F)cc3)C2=O)cc([N+](=O)[O-])c1O | inactive |
| O=C(O)CN1C(=O)/C(=C2\SC(=S)N(C(Cc3ccccc3)C(=O)O)C2=O)c2ccccc21 (stereo not given) | inactive |
| O=C(O)c1cnn2c(C(F)(F)F)cc(-c3ccccc3)nc12 | inactive |
| O=C1Nc2ccc(Cl)cc2C12Nc1ccccc1-c1nnc(SCc3ccccc3F)nc1O2 (stereo not given) | inactive |
| Cc1cc(O)c(C(C)C)cc1N=Cc1ccccc1[N+](=O)[O-] | inactive |
| Cc1csc(N/N=C/c2ccc(O)c([N+](=O)[O-])c2)n1 | inactive |
| Cc1ccc(S(=O)(=O)Nc2nc(-c3ccc(F)cc3)cs2)cc1 | inactive |
| Cc1nc(COC(=O)c2cc(O)c3ccccc3c2O)cs1 | inactive |
| CC(=O)c1cc(O)c2ccccc2c1O | inactive |
| NC(=O)COc1ccc(/C=C2\C(=O)ON=C2c2ccccc2)cc1 | inactive |
| CC(=O)N1CCn2c3c(c(=O)c4cc(C)ccc42)CCC31 (stereo not given) | inactive |
| O=C(O)c1ccc(Cl)c(S(=O)(=O)Nc2ccc(S(=O)(=O)Nc3cccc(Cl)c3)cc2)c1 | inactive |
| Cc1ccc(C2C(C#N)=C(N)OC3=C2C(=O)CC(C)(C)C3)s1 (stereo not given) | inactive |
| Cc1ccc(SCc2[nH]nc3c2C(c2ccc(C)o2)C(C#N)=C(N)O3)cc1 (stereo not given) | inactive |
| CCS(=O)(=O)c1nc(S(=O)(=O)c2ccc(C)cc2)c(N2CCCC2)s1 | inactive |
| O=C(O)CC/C(=C\c1ccc(N2CCCC2)c([N+](=O)[O-])c1)c1nc2ccccc2s1 | inactive |

| SMILES | outcome |
| --- | --- |
| C=CCNc1cc(N2CCCC2)ccc1[N+](=O)[O-] | inactive |
| COc1ccc(/C=C2/SC(=S)N(CC(=O)O)C2=O)cc1OCc1ccc(Cl)cc1 | inactive |
| COc1ccc(O)c(C(=O)c2cc(SCC(=O)O)c3nc4sc5c(c4c(=O)n3c2)CCCC5)c1 | inactive |
| O=C(O)CSc1cc(C(=O)c2ccccc2O)cn2c(=O)c3c4c(sc3nc12)CCCC4 | inactive |
| O=C(CNc1ccc2ccccc2c1)N/N=C/c1ccncc1 | inactive |
| CN(C)c1cccc(C(=O)OC(C(=O)Nc2ccc([N+](=O)[O-])cc2Br)c2ccccc2)c1 (stereo not given) | inactive |
| CC1=NN(C(=S)Nc2ccccc2)C(c2ccccc2)C1 (stereo not given) | inactive |
| Cc1cccc(C2C3=C(Nc4[nH]n(-c5ccccc5)c(=O)c42)c2ccccc2C3=O)c1 (stereo not given) | inactive |
| COc1cc(N2CCCC2)c(OC)cc1C=O | inactive |
| COc1ccc(S(=O)(=O)CC(=O)c2cc3cccc(C)c3oc2=O)cc1 | inactive |
| N#Cc1c(SC(C(=O)O)c2ccccc2)nc2c(c1-c1cccs1)CCCC2 (stereo not given) | inactive |
| CC1=NN(c2nc(-c3ccccc3)cs2)C(=O)C1 | inactive |
| COc1cc(/C=C(\C#N)C(=O)Nc2ccccc2C(=O)O)cc(Cl)c1OC | inactive |
| COc1ccc2nc3ccccc3nc2c1N | inactive |
| COc1ccc2nc3cccc(OC)c3nc2c1 | inactive |
| COc1cc(N=c2ssnc2Cl)c(OC)cc1Cl | inactive |
| O=C(O)/C(CC(=O)c1ccc(Cl)cc1)=N/Nc1ccc([N+](=O)[O-])cc1[N+](=O)[O-] | inactive |
| O=C(c1ccc(NC(=O)C(c2ccccc2)c2ccccc2)cc1)c1ccc(C(=O)O)c(C(=O)O)c1 | inactive |
| COc1ccccc1/C=C1/C(=O)N(c2ccccc2)N=C1C | inactive |
| CC1=NN(c2ccccc2)C(=O)/C1=C/c1cccs1 | inactive |
| CC(=O)CSc1nsc(SCC(C)=O)c1C#N | inactive |
| C=CCOc1ccccc1OCC(O)CNC(C)C (stereo not given) | inactive |
| O=C(CN1C(=O)/C(=C2/SC(=S)N(CCS(=O)(=O)O)C2=O)c2ccccc21)Nc1cccc(C(F)(F)F)c1 | inactive |
| Cc1oc2cc([N+](=O)[O-])c(O)c([N+](=O)[O-])c2c1C(=O)c1ccc(Br)cc1 | inactive |
| O=[N+]([O-])c1cc(-c2ccccc2)cc([N+](=O)[O-])c1O | inactive |

| SMILES | outcome |
| --- | --- |
| CC(CNC(=O)CN1C(=O)COc2ccc(S(=O)(=O)N3CCCCC3)cc21)c1ccccc1 (stereo not given) | inactive |
| COc1ccc(-c2ccc(CCC(=O)O)o2)cc1 | inactive |
| COC(=O)CCC(=O)OC1(C)C(=O)C2=CN(C3CCCC3)C(c3ccc(OC)cc3)=CC2=C(Br)C1=O (stereo not given) | inactive |
| O=C(O)/C=C/C(=O)c1ccc(O)cc1 | inactive |
| Cc1ccc(C(=O)/C=C/C(=O)O)cc1 | inactive |
| O=C(O)c1[nH]c2ccccc2c1C(c1cc(Br)ccc1O)c1c(C(=O)O)[nH]c2ccccc12 | inactive |
| Cc1ccc(NCc2cccnc2)c(Br)c1 | inactive |
| O=C(CC(Nc1cccc(Cl)c1Cl)C(=O)O)c1ccccc1 (stereo not given) | inactive |
| COc1ccc(C(C2C(=O)CC(C)(C)CC2=O)C2C(=O)CC(C)(C)CC2=O)cc1 | inactive |
| CCOC(=O)c1c(C)oc2c1c(CN1CCN(C(=O)OCC)CC1)c(O)c1ccccc12 | inactive |
| O=C(O)CN1C(=O)C=CC1=O | inactive |
| CCOC(=O)c1c(NC(=O)C2C3C=CC(C3)C2C(=O)O)sc2c1CCC(CC)C2 (stereo not given) | inactive |
| Cc1ccc(/C=C2\SC(=S)N(C(Cc3ccccc3)C(=O)O)C2=O)cc1 (stereo not given) | inactive |
| CCOC(=O)C1=C(C)NC2=C(C(=O)C(C(=O)OCC)C(c3ccco3)C2)C1c1ccccn1 (stereo not given) | inactive |
| Cc1ccc(C(=O)N/N=C/c2ccc(-c3ccc(Br)cc3[N+](=O)[O-])o2)o1 | inactive |
| C=CCOc1ccc(/C=C2\SC(=S)N(C(C(=O)O)c3ccccc3)C2=O)cc1 (stereo not given) | inactive |
| Cc1ccc(Cn2c(=S)[nH]c3ccc(N4CCOCC4)cc3c2=O)o1 | inactive |
| C=CCn1c(=S)[nH]c2scc(-c3ccco3)c2c1=O | inactive |
| O=C(O)COc1ccccc1C=NNc1ccc([N+](=O)[O-])cc1S(=O)(=O)Nc1ccc(Cl)cc1 | inactive |
| Cc1ccc(NC(=S)NNc2ccc([N+](=O)[O-])cc2S(=O)(=O)Nc2ccccc2C(=O)O)cc1C | inactive |
| CC(C)COCC(O)CCC(=O)NNC(=S)Nc1ccccc1 (stereo not given) | inactive |
| Cc1ccc2ccc(C#N)cc2c1O | inactive |
| COc1ccccc1-c1cc(C(=O)Nc2sc3c(c2C#N)CCC(C)C3)c2ccccc2n1 (stereo not given) | inactive |
| COc1cc(C(c2c(C(=O)O)[nH]c3ccccc23)c2c(C(=O)O)[nH]c3ccccc23)ccc1OCc1ccccc1 | inactive |
| COc1cc(/C=C2\C(=N)N3N=C(N4CCOCC4)SC3=NC2=O)ccc1OC(=O)c1ccccc1 | inactive |

| SMILES | outcome |
| --- | --- |
| Cc1cccc(N2C(=O)C(Cl)=C(N3CCOCC3)C2=O)c1 | inactive |
| COc1ccc(C2C=C(c3ccc(Br)cc3)Nc3nc(N4C(=O)CCC4=O)nn32)cc1 (stereo not given) | inactive |
| Cc1ccc(C)c(S(=O)(=O)Nc2ccc(O)c3ccccc23)c1 | inactive |
| Cc1ccc(S(=O)(=O)Nc2ccc3ccccc3c2[N+](=O)[O-])cc1 | inactive |
| O=C(O)c1ccc(N/N=C/c2cn(Cc3ccccc3F)c3ccccc23)cc1 | inactive |
| CC(/C=C1\SC(=S)N(NS(=O)(=O)c2ccc(C)cc2)C1=O)=C\c1ccccc1 | inactive |
| Cc1nc2ccc(NC(=O)c3cc([N+](=O)[O-])cc([N+](=O)[O-])c3Cl)cc2s1 | inactive |
| Cc1cc([N+](=O)[O-])c(C)cc1-c1ccc(/C=N/NC(=O)c2cccnc2)o1 | inactive |
| CN(C)c1c([N+](=O)[O-])cc(N2C(=O)C=CC2=O)cc1[N+](=O)[O-] | inactive |
| CCOc1ccc(/C=C2\SC(=S)N(NS(=O)(=O)c3ccccc3)C2=O)cc1OC | inactive |
| O=C(CCN1C(=O)S/C(=C/c2ccccc2)C1=O)Nc1ccc(O)c(C(=O)O)c1 | inactive |
| COc1ccc(OC)c(-n2c(-c3ccc(O)cc3O)n[nH]c2=S)c1 | inactive |
| Cc1sc(NC(=O)C2CCCCC2C(=O)O)c(C(N)=O)c1-c1ccc(C(C)(C)C)cc1 (stereo not given) | inactive |
| COC(=O)c1sc(-c2ccc(C(C)(C)C)cc2)cc1NC(=O)c1ccccc1C(=O)O | inactive |
| Cc1sc(NC(=O)C2CCCCC2C(=O)O)c(C(N)=O)c1-c1ccc(C(C)C)cc1 (stereo not given) | inactive |
| O=C(O)CN1C(=O)/C(=C\c2cc(Br)ccc2OCc2ccccc2Cl)SC1=S | inactive |
| Oc1cc(CNCc2ccccc2)c(O)cc1CNCc1ccccc1 | inactive |
| O=C(O)CN1C(=O)/C(=C\c2cccc(OCc3ccc(Cl)cc3)c2)SC1=S | inactive |
| O=[N+]([O-])c1ccc(N/N=C2/CCCCC2c2ccccn2)c([N+](=O)[O-])c1 (stereo not given) | inactive |
| CCCc1nc2nc(C)c(NS(=O)(=O)c3ccc(C4CCCCC4)cc3)c(=O)n2[nH]1 | inactive |
| COc1ccc(OC)c(N2C(=O)C(Cl)=C(N3CCOCC3)C2=O)c1 | inactive |
| COc1ccc(Cl)cc1/C=C1/C(=O)ON=C1C | inactive |
| CN1c2ccccc2C(C)(C)C12C=Nc1c(ccc3ccccc13)O2 (stereo not given) | inactive |
| O=C(COC(=O)c1ccc(NS(=O)(=O)c2cccs2)cc1O)NC1CCCCC1 | inactive |
| O=C1CCCc2cc(S(=O)(=O)N3CCC(C(=O)NCc4ccccc4)CC3)ccc2N1 | inactive |
